The entries come from a sample that favours hits as a whole.
TbREL1 primary = TbREL1 inhibition, primary screen; 89,000 tested, 0.49% active; AID 1117264; inhibition, % at 9.66 µM; TbREL1 RNA ligation, FRET fluorescence;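 active means inhibition above the mean inhibition across all screened compounds plus 3 SD, cut at about 11% in these data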;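 further: 0% = plate median of test wells and 100% = NSC42067 control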
Target sequence (P86926 whole entry, looked up): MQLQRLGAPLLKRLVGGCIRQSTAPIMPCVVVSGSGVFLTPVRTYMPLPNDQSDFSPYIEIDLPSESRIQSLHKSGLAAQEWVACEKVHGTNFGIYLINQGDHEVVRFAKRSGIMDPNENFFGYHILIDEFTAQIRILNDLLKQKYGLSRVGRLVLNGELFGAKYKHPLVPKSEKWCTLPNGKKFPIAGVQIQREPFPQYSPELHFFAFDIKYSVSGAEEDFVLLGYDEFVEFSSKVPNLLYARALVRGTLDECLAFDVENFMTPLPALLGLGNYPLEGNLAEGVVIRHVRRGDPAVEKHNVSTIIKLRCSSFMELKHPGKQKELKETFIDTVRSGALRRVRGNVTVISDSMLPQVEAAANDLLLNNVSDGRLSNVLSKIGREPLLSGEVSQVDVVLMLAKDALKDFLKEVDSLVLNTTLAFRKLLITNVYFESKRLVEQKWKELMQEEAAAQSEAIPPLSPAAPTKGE
TbREL1 conf = TbREL1 inhibition, confirmation; shares compounds with TbREL1 primary; TbREL1 RNA ligation, FRET fluorescence; inhibition, % at 9.66 µM; 390 tested, 37% active;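 active means mean inhibition across replicates above a set limit taken from the earlier primary screen, cut at about 11% in these data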;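 further: 0% = REL1 with substrate and DMSO and 100% = REL1 plus control inhibitor NSC42067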
The depositor's hits bear a star.

SMILES | TbREL1 primary | others
O=C(Nc1ccc(F)cc1)OCc1cn(Cc2ccc(Cl)cc2)nn1 | -2
Cc1ccc(NC(=O)[C@H]2CC(=O)O[C@@H]2c2ccccc2)c(C)c1 | 2
O=C(Nc1ccc(C(=O)NN2C(=O)c3ccccc3C2=O)cc1)c1ccccc1 | 0
COc1ccc(CSc2nnc(SCC(=O)Nc3ccc4c(c3)OCO4)s2)cc1 | 1
Clc1ccc2nc(CNc3nc(N4CCOCC4)nc4c3ncn4-c3ccsc3)[nH]c2c1 | 4
CC(=O)c1ccc([C@H](O)[C@H](C)C(=O)N(C)c2ccccc2)cc1 | 3
CCOC(=O)CCCNC(=O)OC1CC2CC1[C@H]1CCCCN1[C@H]2C (some centres not stated) | 2
Nc1ccc2c(S(=O)(=O)O)cccc2c1S(=O)(=O)O | 11
COc1cccc(C(=O)N(CCN2CCOCC2)Cc2ccc(OC)c(OC)c2)c1 | 1
CCCC1CCC2(CC1)CCC2OC(=O)Nc1cc(C)cc(C)c1 (configuration not stated) | 0
COC(=O)C1=C(C)N(Cc2ccccc2C(F)(F)F)C(=NCC2CC2)NC1c1ccc(C(F)(F)F)cc1 (configuration not stated) | 10
Cc1cc(C)cc(NC(=O)CSc2nc3[nH]c(=O)cc(O)c3s2)c1 | -5
CCCCNC(=O)N1CCCC1C(=O)Nc1cccc(OC)c1 (configuration not stated) | -2
COc1cc(CNC(=O)C2CC2)ccc1OCc1ccccc1 | -1
Cc1cc(-c2n[nH]c(=S)n2N=Cc2ccc(OCc3ccccc3)cc2)n[nH]1 | -2
COC(=O)C1=C(C)N(Cc2ccccc2C(F)(F)F)C(=NCc2ccc(OC)cc2)NC1c1cccc(F)c1 (configuration not stated) | 14* | TbREL1 conf=19*
Oc1ccc(CNc2cccc(F)c2)c2cccnc12 | 11
O=C(CSc1nnc(Cn2c(=O)sc3ccccc32)n1-c1ccccc1)N1CCCCCC1 | 12*
Cc1ccc(-n2c(Cc3cccs3)nnc2SCC(=O)Nc2cccc3ccccc23)cc1 | -1
CC(C)(C)C(=O)Nc1nnc(SCc2cccc(F)c2)s1 | 5
O=C(C[n+]1cc(-c2ccc(F)cc2)n2c1CCC2)Nc1nc(-c2ccc(F)cc2)cs1 | 2
COC(=O)CCc1c[nH]c2ccc([N+](=O)[O-])cc12 | 4
COC(=O)C1=C(C)N(Cc2cccc(C(F)(F)F)c2)C(=NCc2ccc(C(F)(F)F)cc2)NC1c1ccccc1C(F)(F)F (configuration not stated) | 18* | TbREL1 conf=22*
CCOc1ccc(C(=O)O)cc1OC | -1
COc1cc(/C=N/NC(=O)c2cccs2)ccc1OCc1ccccc1 | 0
SMILES | TbREL1 primary | others
COc1ccc(-n2c(COc3ccc(Cl)cc3)nnc2SCC(=O)Nc2ccc3c(c2)OCO3)cc1 | -4
CCCc1nc2c(=O)n(C)c(=O)nc-2n(C)n1 | 61* | TbREL1 conf=86*
CCCC1CCC2(CC1)CCC2OC(=O)Nc1ccc(C)cc1 (configuration not stated) | -1
Cc1ccc(NC(=O)CCS(=O)(=O)c2ccccc2)cc1C | -2
CC1CCN(C2CCN(S(=O)(=O)c3ccc(F)cc3)CC2)CC1 | 7
C=CCN=C1NC(c2cccc(F)c2)C(C(=O)OC)=C(C)N1Cc1cccc(C(F)(F)F)c1 (configuration not stated) | 11* | TbREL1 conf=12*
COc1ccc(NC(=O)Nc2ccccc2C(=O)N2CCCC2)cc1OC | 4
O=c1c(-c2ccco2)[n+]([O-])c2ccccc2n1OCc1ccccc1 | 1
COCCCNCCCOc1ccc(Cl)cc1Br | 11* | TbREL1 conf=6
CCOC(=O)N1CCN(C(=O)C[C@H]2C[C@@]3(C(=O)OC)C(=C[C@H](C(C)C)O[C@@H]3C3CC3)N(Cc3ccc(Cl)cc3Cl)C2=O)CC1 | -3
O=S(=O)(Nc1nc(-c2ccco2)c(-c2ccco2)s1)c1ccc(F)cc1F | 31* | TbREL1 conf=-1
O=C(Nc1ccc(C(O)(C(F)(F)F)C(F)(F)F)cc1)c1c(F)cccc1F | 1
CCOc1ccc(OCCSc2nc(C)cc(=O)[nH]2)cc1 | 11* | TbREL1 conf=3
CCOc1ccc(NC(=O)CSC2=NN3CCCC(=O)N=C3S2)cc1 | -3
COC(=O)C1CN(Cc2ccccc2)CCS(=O)(=O)N1Cc1cn(Cc2ccccc2Br)nn1 (configuration not stated) | -3
CC(=O)c1cc(-c2ccccc2)n(CC(=O)NCc2ccccc2)c1C | -2
O=C(CN1C(=O)c2ccc([N+](=O)[O-])cc2C1=O)NCc1ccco1 | 12* | TbREL1 conf=2
CCCC1CCC2(CCCN2CCOC(=S)Nc2ccccc2Br)CC1 (configuration not stated) | 2
Cc1ccc(S(=O)(=O)c2cc(Nc3ccccc3)ccc2O)cc1 | 3
Cc1ccc(C(=O)C2COC(=O)C2)cc1 (configuration not stated) | 20* | TbREL1 conf=5
C(=C\c1ccccc1)/CSc1nc2ncccc2[nH]1 | 0
COc1cccc(NC(=O)Nc2c(-c3ccc(C(F)(F)F)cc3)nc3ncccn23)c1 | -3
COCCNc1nc(NCc2cccs2)nc2ccsc12 | 1
C/C(=N/NC(=O)c1cccnc1)c1cccc(O)c1 | -3
C[C@@H]1N[C@H]2N(C1=O)c1ccccc1[C@@]21C[C@@H]2C(=O)N[C@](C)(O1)c1nc3ccccc3c(=O)n12 | 2
SMILES | TbREL1 primary | others
CCN(Cc1ccccc1)S(=O)(=O)c1ccc(C(=O)N(CCCN(C)C)c2nc3cc(C)cc(C)c3s2)cc1 | 15* | TbREL1 conf=7
CN=C1S/C(=C/c2cc(C)n(-c3ccc(Cl)cc3F)c2C)C(=O)N1C | -8
S=C1Nc2ccccc2Sc2ccc(Cl)cc21 | 1
CN1C2=NC(c3ccccc3)CC(=O)N2/C(=C\c2ccccc2)C1c1ccccc1C(F)(F)F (configuration not stated) | 2
CC1(Cc2ccccc2OC(F)(F)F)C(=O)Nc2ccc(-c3ccsc3)cc21 (configuration not stated) | 4
CN1CC(=O)N2[C@@H](C[C@]3(c4c[nH]c5ccccc45)c4ccccc4N(S(=O)(=O)c4ccccc4)[C@H]23)C1=O | 0
CCN(CC)S(=O)(=O)c1ccc(C(C)NCC(=O)Nc2ccccc2C(=O)NC2CC2)cc1 (configuration not stated) | 1
Cc1cc(NC(=O)C23CC4CC(CC(C4)C2)C3)n[nH]1 | 12* | TbREL1 conf=5
COC(=O)C1=C(C)N(Cc2cccc(C(F)(F)F)c2)C(=NCc2ccc3c(c2)OCO3)NC1c1ccccc1C(F)(F)F (configuration not stated) | 13* | TbREL1 conf=20*
COc1ccccc1-c1ccc2c(c1)C(C)(Cc1cc(Cl)ccc1C(F)(F)F)C(=O)N2 (configuration not stated) | 17* | TbREL1 conf=7

Screening results (PubChem)
